Activity calls are given as the source filed them. Unless noted, the rule behind the calls is not given here.
Tests used:
[1] = tested on: XIP peptide (Xip251-270) binding; test: XIP fragment 251-270 binding compounds – biochemical, small-molecule microarray, fluorescence 635/667 nm, 0.1 µg/mL protein, primary screen (AID 1182); settings: fluorescent protein binding, 635 nm, higher = more signal, called active from +8 up or from −8 down
XIP peptide (Xip251-270) = test: compounds binding XIP fragment 251-270 – biochemical, small-molecule microarray, fluorescence 635/667 nm, 0.5 µg/mL protein, primary screen (AID 1183); settings: fluorescence 635 nm, higher = more signal
[2] = blood-stage malaria parasite viability loss – strain 3D7, DAPI fluorescence, 100 nL, primary screen (AID 1184);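 note: parasites grown inside human red blood cells in medium with human serum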; settings: P. falciparum 3D7 growth, 3 d, higher = more signal
[3] = target: Homeobox protein Hox-A13 (Mus musculus) (UniProt Q62424); test: disruptors of Hoxa13 oligonucleotide interaction – biochemical, fluorescence polarization, labeled oligonucleotide, primary screen (AID 1185); settings: Hoxa13:DNA binding, 15 min, higher = more signal, called active from +8 up or from −8 down
[4] = blockers of DNA damage checkpoint Chk1 activation – imaging, HeLa, hydroxyurea, phospho-Chk1 antibody, percent positive cells, primary screen (AID 1186); settings: hydroxyurea-induced phospho-Chk1 immunofluorescence imaging, higher = more signal
[5] = blockers of DNA damage checkpoint Chk1 activation – imaging, HeLa, hydroxyurea, phospho-Chk1 nuclear intensity, primary screen (AID 1187); settings: hydroxyurea-induced phospho-Chk1 immunofluorescence imaging, higher = more signal

Homeobox protein Hox-A13 (Mus musculus), sequence (Q62424 whole entry, looked up): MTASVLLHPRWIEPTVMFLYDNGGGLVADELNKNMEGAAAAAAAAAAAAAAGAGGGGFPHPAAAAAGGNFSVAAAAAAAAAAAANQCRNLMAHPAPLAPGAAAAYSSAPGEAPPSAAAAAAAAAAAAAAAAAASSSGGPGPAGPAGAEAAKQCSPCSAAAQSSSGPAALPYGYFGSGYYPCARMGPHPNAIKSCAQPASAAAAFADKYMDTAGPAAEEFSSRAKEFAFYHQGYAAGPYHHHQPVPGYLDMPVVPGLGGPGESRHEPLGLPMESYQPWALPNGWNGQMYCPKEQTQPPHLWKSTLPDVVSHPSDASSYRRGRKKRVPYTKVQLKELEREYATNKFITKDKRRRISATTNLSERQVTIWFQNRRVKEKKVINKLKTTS

Compound	composite z-score [1]	composite z-score (XIP peptide (Xip251-270))	z-score [2]	z-score [3]	z-score [4]	z-score [5]
CN(C)C(=O)[C@]1(Cc2ccccc2N=[N+]=[N-])N=C(c2ccc(OCCCO)cc2)O[C@@H]1c1ccccc1	1.03 (inactive)	0.383	-2.02	-6.21 (inactive)	-0.879 (inactive)	-1.26 (inactive)
C=CCOC(=O)[C@H]1[C@@H]2C(=O)O[C@@H](c3ccccc3)[C@@H](c3ccccc3)N2[C@@H](c2ccc(OCCOC(=O)[C@@H]3C[C@@H]4C(=O)N5CCC[C@H]5C(=O)N4[C@@H]3c3cccc(OCCO)c3)cc2)[C@]12C(=O)Nc1ccccc12	1.48 (inactive)	0.846	-1.71	-0.113 (inactive)	-0.934 (inactive)	-0.0548 (inactive)
C=C(CCCC)C(=O)CC[C@H](OC(=O)c1cccnc1)c1ccccc1OCCO	0.0328 (inactive)	0.222	-3.02	-5.25 (inactive)	-1.12 (inactive)	-0.27 (inactive)
CC(C)C[C@@H]1NC(=O)[C@H]2C[C@@H](C(=O)NCCCCCCN(C)C)[C@@H](c3ccc(O)cc3)N2C1=O	1.2 (inactive)	0.876	1.26	-1.57 (inactive)	0.731 (inactive)	0.387 (inactive)
CCOC(=O)C[C@H]1[C@H](OC(=O)c2cc3ccccc3oc2=O)[C@@H](NC(=O)Cc2ccc(OC)cc2)c2cc(OCCCO)ccc2N1C(=O)c1ccccc1	0.48 (inactive)	0.853	-1.9	-2.46 (inactive)	0.907 (inactive)	0.546 (inactive)
CCCCc1cn(C[C@H](Cc2ccccc2)NC(=O)N[C@H](CO)CCc2oc(C(C)=O)c(C(=O)OC)c2C(=O)OC)nn1	0.703 (inactive)	0.512	-1.92	-4.73 (inactive)	-0.185 (inactive)	-0.228 (inactive)
COc1ccc(CCN2C(=O)[C@@]3(Cc4ccccc42)c2ccccc2C(=O)N(Cc2ccccc2C(F)(F)F)[C@H]3c2ccc(CO)cc2)cc1	-0.223 (inactive)	0.146	-1.18	0.869 (inactive)	-0.389 (inactive)	-0.826 (inactive)
CC(C)(C)OC(=O)CC[C@@]1(C(N)=O)N=C(c2ccc(OCCCO)cc2)O[C@@H]1c1ccccc1	0.222 (inactive)	0.355	-0.589	-3.33 (inactive)	0.335 (inactive)	-0.0302 (inactive)
O=C(NCc1ccccc1)[C@@]1(CCS(=O)(=O)c2ccccc2)N=C(c2ccc(OCCCO)cc2)O[C@H]1c1ccccc1	0.429 (inactive)	0.565	-2.05	-1.15 (inactive)	-0.751 (inactive)	-0.64 (inactive)
COc1ccc([Si](C)(C)[C@@H]2[C@@H](CCO)O[C@]3(C(=O)N(Cc4ccc(N5C(=O)COc6ccccc65)cc4)c4ccccc43)[C@H]2C)cc1	0.906 (inactive)	0.811	-2.81	-2.08 (inactive)	-0.591 (inactive)	-1.55 (inactive)
CC(C)C[C@@H]1NC(=O)[C@@H]2C[C@H](C(=O)NCCCCCN)[C@H](c3cccc(OCCO)c3)N2C1=O	0.0825 (inactive)	0.758	-0.0757	-3.34 (inactive)	-0.356 (inactive)	-0.49 (inactive)
COc1cc(OC)c(C(O)C2C=CC3C(=O)NC(=O)C3N2Nc2ccc(Cl)cc2Cl)cc1Br (configuration not stated)	1.11 (inactive)	0.369	-0.0679	-5.65 (inactive)	0.66 (inactive)	0.862 (inactive)
CCOC1=C2C(CN(S(=O)(=O)c3ccc(C)cc3)C2c2ccc(C)cc2)C2C(=O)N(c3ccccc3)C(=O)C2C1 (configuration not stated)	-0.0729 (inactive)	0.457	0.694	-1.82 (inactive)	0.218 (inactive)	0.402 (inactive)
C=CCN1C(=O)[C@]2(O[C@H](CCO)[C@@H]([Si](C)(C)c3ccc(OC)cc3)[C@@H]2C)c2cc(N3CCCCC3=O)ccc21	0.238 (inactive)	0.732	-2.66	-6.28 (inactive)	-0.147 (inactive)	-0.56 (inactive)
C=CCOC(=O)[C@H]1[C@@H]2C(=O)O[C@@H](c3ccccc3)[C@@H](c3ccccc3)N2[C@@H](c2ccc(OCCOC(=O)[C@H]3C[C@H]4C(=O)N5CCC[C@H]5C(=O)N4[C@H]3c3ccc(O)cc3)cc2)[C@]12C(=O)Nc1ccccc12	0.0734 (inactive)	0.803	-1.62	1.42 (inactive)	-0.398 (inactive)	0.207 (inactive)
C=CCOC(=O)[C@@H]1[C@H]2C(=O)O[C@H](c3ccccc3)[C@H](c3ccccc3)N2[C@H](c2ccc(OCCOC(=O)[C@@H]3C[C@@H]4C(=O)N[C@@H](CCCC[N+](C)(C)C)C(=O)N4[C@@H]3c3cccc(OCCO)c3)cc2)[C@@]12C(=O)Nc1ccc(I)cc12	1.18 (inactive)	0.786	0.0875	6.23 (inactive)	-0.558 (inactive)	0.16 (inactive)
[N-]=[N+]=NCc1ccccc1C[C@@]1(C(=O)NCC(O)CO)N=C(c2ccc(OCCCO)cc2)O[C@@H]1c1ccccc1N=[N+]=[N-] (some centres not stated)	1.78 (inactive)	0.384	-2.37	-1.72 (inactive)	-0.0225 (inactive)	0.105 (inactive)
COc1cc2c(cc1O)C=[N+](Cc1cccc(OC(F)(F)F)c1)CC2	-0.103 (inactive)	0.0686	-1.94	-3.45 (inactive)	-0.0564 (inactive)	-0.707 (inactive)
O=C1OCCC/C=C\[C@H]2OC34C=CCN(Cn5nnc6ccccc65)C(=O)[C@H]3N(CCCCCCO)C(=O)[C@@H]4C12 (some centres not stated)	-0.0221 (inactive)	-0.0976	-0.395	-4.38 (inactive)	-0.471 (inactive)	0.832 (inactive)
CN1C(=O)C2C=CC(C(O)C3CC=CCC3)N(NC(=O)OC(C)(C)C)C2C1=O (configuration not stated)	0.947 (inactive)	0.539	0.849	-2.05 (inactive)	0.867 (inactive)	0.509 (inactive)
O=C1OCC=C[C@H]2OC34C=CCN(c5ccc6ccccc6c5)C(=O)[C@H]3N(CCCCCCO)C(=O)[C@@H]4[C@@H]12 (some centres not stated)	0.458 (inactive)	0.2	-0.341	-5.38 (inactive)	-0.261 (inactive)	-0.572 (inactive)
CN1C(=O)C2C=CC(C(O)c3cccs3)N(Nc3ccccc3)C2C1=O (configuration not stated)	0.193 (inactive)	0.356	0.376	-1.14 (inactive)	0.482 (inactive)	0.35 (inactive)

Source: PubChem BioAssay
